# Screening data (PubChem BioAssay)
# SRC2 inh: human SRC2 (NCOA2) inhibition. HEK293 GAL4-SRC2 luciferase reporter, luminescence. hit rate 0.17% among 370,000. Q15596. inhibition, % at 9 µM;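 active = inhibition above the mean inhibition of all tested compounds plus 3 SD, set per campaign, cut at about 52% in these data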;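 also: 0% = DMSO treated cells and 100% = cells given Gossypol at 36 µM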
# SRC3 inh: human NCOA3 inhibition. Q9Y6Q9. HEK293 GAL4-SRC3 luciferase reporter, luminescence. inhibition, % at 3.6 µM. hit rate 0.17% among 360,000;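 active = inhibition above a per-campaign cutoff, the mean of all compounds plus 3 SD, cut at about 60% in these data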;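 also: 0% = DMSO-treated cells and 100% = gossypol-treated cells at 36 µM; higher means less SRC3-driven luciferase light from the GAL4 reporter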
# LRH-1 inv ag: NR5A2 inverse agonism in reporter assay; O00482; HEK293T StAR-luciferase reporter, LRH-1 transfected, 24 h; inhibition, % at 3.6 µM; hit rate 0.13% among 360,000; AID 602396;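 active = inhibition above the mean inhibition of all tested compounds plus 3 SD, cut at about 73% in these data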;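 also: 0% = DMSO wells and 100% = reporter-only cells lacking LRH-1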
# LMP1 NFkB inh: Epstein-Barr LMP1 NF-kappaB reporter inhibition; LMP1-induced NF-kappaB luciferase reporter cells, luminescence; AID 504558; hit rate 0.69% among 350,000; inhibition, % at 12.5 µM; in the data active = inhibition above about 41%;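 also: 0% = neutral control wells and 100% = reference inhibitor control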
# NCOA1 inh: human NCOA1 inhibition | Q15788 | HEK293 GAL4-SRC1 luciferase reporter, luminescence | inhibition, % at 3.6 µM | hit rate 0.12% among 360,000 | AID 588354;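 active = inhibition above the campaign mean plus 3 SD, with each screening campaign given its own cutoff, cut at about 60% in these data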;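 also: 0% = DMSO treated cells and 100% = gossypol at 36 µM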
# Target sequence (Q15788 whole entry, looked up, the tested form may be a part): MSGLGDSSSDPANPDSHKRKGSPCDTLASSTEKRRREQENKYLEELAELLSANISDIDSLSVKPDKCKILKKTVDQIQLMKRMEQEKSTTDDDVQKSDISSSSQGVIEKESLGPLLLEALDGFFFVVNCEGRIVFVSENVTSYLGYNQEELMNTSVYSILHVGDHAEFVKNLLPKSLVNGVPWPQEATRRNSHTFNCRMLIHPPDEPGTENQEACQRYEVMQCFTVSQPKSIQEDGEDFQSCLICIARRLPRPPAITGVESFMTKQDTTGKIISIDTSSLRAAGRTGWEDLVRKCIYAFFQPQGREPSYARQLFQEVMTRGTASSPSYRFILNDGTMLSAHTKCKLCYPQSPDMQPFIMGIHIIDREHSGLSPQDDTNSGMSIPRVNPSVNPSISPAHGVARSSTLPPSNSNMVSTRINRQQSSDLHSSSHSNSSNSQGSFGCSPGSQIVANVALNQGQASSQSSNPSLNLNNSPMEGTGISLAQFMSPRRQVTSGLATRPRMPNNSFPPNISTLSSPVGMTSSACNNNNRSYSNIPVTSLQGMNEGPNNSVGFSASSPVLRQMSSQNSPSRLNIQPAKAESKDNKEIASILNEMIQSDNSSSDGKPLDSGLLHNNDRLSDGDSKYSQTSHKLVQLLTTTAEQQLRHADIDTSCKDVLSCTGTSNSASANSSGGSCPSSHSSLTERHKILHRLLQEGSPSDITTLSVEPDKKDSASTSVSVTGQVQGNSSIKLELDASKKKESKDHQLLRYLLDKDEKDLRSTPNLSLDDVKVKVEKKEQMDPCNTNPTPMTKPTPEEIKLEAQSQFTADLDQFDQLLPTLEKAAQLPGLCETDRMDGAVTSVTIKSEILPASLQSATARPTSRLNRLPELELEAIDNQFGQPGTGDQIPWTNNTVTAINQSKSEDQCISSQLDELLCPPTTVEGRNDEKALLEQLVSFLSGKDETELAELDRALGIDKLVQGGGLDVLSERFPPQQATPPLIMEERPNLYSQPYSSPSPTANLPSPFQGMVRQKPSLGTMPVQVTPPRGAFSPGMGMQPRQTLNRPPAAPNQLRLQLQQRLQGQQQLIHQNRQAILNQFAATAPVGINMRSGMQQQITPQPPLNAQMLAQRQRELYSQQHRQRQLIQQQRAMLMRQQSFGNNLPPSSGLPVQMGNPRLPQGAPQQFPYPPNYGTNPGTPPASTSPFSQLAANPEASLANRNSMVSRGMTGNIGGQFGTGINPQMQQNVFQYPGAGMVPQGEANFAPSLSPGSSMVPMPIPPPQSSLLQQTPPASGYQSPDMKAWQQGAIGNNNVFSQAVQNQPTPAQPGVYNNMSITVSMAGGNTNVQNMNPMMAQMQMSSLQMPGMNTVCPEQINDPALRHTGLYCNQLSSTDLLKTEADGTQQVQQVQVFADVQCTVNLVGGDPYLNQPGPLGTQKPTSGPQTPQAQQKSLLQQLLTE
# The depositor's hits bear a star; x = no result given. The list is not random: actives were taken first. Their share in the collection is about 0.78%.
SMILES,SRC2 inh,SRC3 inh,LRH-1 inv ag,LMP1 NFkB inh,NCOA1 inh
CCC(=O)N1CCc2cc(Br)c(S(=O)(=O)NCCCN(C)Cc3ccccc3)cc21,-3,x,x,x,x
COC(=O)[C@]12C[C@H](CC(=O)N3CCC(c4ccccc4)CC3)C(=O)N(Cc3ccc(Cl)cc3Cl)C1=C[C@H](C1CCCC1)O[C@@H]2C,-5,x,x,x,x
O=C(c1ccccc1)C(CN1CCCCC1)c1ccccc1 (configuration not stated),42,30,17,55*,13
COC(=O)[C@H](C(C)C)N(Cc1cn(Cc2ccccc2)nn1)S(=O)(=O)c1ccccc1Br,10,x,x,x,x
O=C(O)c1cccc(Nc2ccnc(Nc3cccc(C(=O)O)c3)n2)c1,-10,-48,-12,58*,-28
CN=c1scc(-c2cccs2)n1/N=C/c1ccccc1O,88*,93*,98*,85*,92*
O=C(COC(=O)c1ccccc1C(=O)c1ccc(Cl)c([N+](=O)[O-])c1)NC1CC1,-99,-40,-11,50*,-43
Cc1ccc2[nH]c(=S)cc(C)c2c1,0,-29,4,5,-2
CCc1ccc(C(=O)COC(=O)c2cccc(N3C(=O)c4c(C)nc5ccccc5c4C3=O)c2)cc1,-58,-35,-47,45*,-47
COc1ccc(S[C@]2(C(=O)N3CCCC3)CC(=O)N(P(=O)(OC)OC)[C@@H]2c2ccc(OC)cc2)cc1,14,x,x,x,x
CCOc1ccc(C=NNC(=O)c2cc(-c3ccc(Cl)cc3)n[nH]2)cc1,4,x,x,x,x
COc1ccc(C(=O)CSc2nnc(-c3ccccc3)n2-c2ccc(Cl)cc2)cc1,4,x,x,x,x
COCC(=O)N(C)c1nnc(-c2ccccn2)s1,-39,2,-16,50*,-11
COc1ccc(OC)c(S(=O)(=O)N(CC(=O)NC2CCC(C)CC2)c2cc(C)cc(C)c2)c1 (configuration not stated),-14,x,x,x,x
CCCNC(=O)NS(=O)(=O)c1ccc(Cl)cc1,-6,18,27,58*,11
Cc1cc(NC(c2ccc(Cl)cc2)c2ccc3cccnc3c2O)no1 (configuration not stated),46,46,12,70*,48
CCCCC(NC(=O)Cc1c(C)c2cc3c4c(oc3cc2oc1=O)CCCC4)C(=O)O (configuration not stated),-21,4,-8,0,0
Nn1c(SCC(=O)Nc2ccc(Br)cn2)nnc1-c1n[nH]c2c1CCC2,6,x,x,x,x
Nc1cc(=O)[nH]c(SCCSc2ccccc2F)n1,-29,-6,5,3,4
Cn1cnnc1SCC(=O)n1c2ccccc2c2ccccc21,-17,10,0,46*,-6
CCOc1ccc(/C=N/NS(=O)(=O)c2ccc(C)cc2)cc1OC,-15,6,5,0,-1
CCn1c2ccccc2c2cc(/C=N/n3c(-c4cc(C)[nH]n4)n[nH]c3=S)ccc21,7,11,57,87*,17
CC(CCN1CCC(C(O)(c2ccccc2)c2ccccc2)CC1)Oc1ccc(F)cc1 (configuration not stated),20,x,x,x,x
CC1=C(C(=O)OCc2ccc3c(c2)OCO3)C(c2ccc(O)c([N+](=O)[O-])c2)NC(=O)N1 (configuration not stated),56*,58,-1,12,52
O=C(c1cccc(F)c1F)N(Cc1ccccn1)CC1CCCO1 (configuration not stated),10,x,x,x,x
SMILES,SRC2 inh,SRC3 inh,LRH-1 inv ag,LMP1 NFkB inh,NCOA1 inh
CCOc1ccc(NC2CCN(C(C)=O)CC2)cc1,10,-20,-12,42*,-30
O=C1C(=O)c2ccc(-c3ccccc3)cc2-c2ccccc21,4,-10,-2,91*,-9
Cc1cc(C(=O)Nc2cnc3ccccc3c2)ccc1[N+](=O)[O-],-43,-81,-183,-19,-84
NC(=S)NN=Cc1nccc2c(C(F)(F)C(F)(F)C(F)(F)F)cccc12,47,93*,97*,82*,92*
CCN1C(=O)N[C@@H](CCc2ccccc2)[C@H](C(C)=O)[C@H]1C,11,8,13,58*,-4
CCOC(=O)[C@]12CCCC=C1N(CCCOC)C(=O)[C@@H]2CC(=O)NCc1ccc(OC)c(OC)c1,3,x,x,x,x
O=C(Nc1ccc(F)cc1)OCCCN1C(=O)CCC12CCCCC2,-35,x,x,x,x
CC(C)c1ccc(-n2c(-c3ccccc3)c[n+]3c2CCc2ccccc2-3)cc1,40,77*,81*,18,50
COc1ccc(NC(=S)c2ccc3ccccc3n2)cc1,x,-34,-16,-34,-45
COc1ccc(-c2nnn(CC(=O)N(Cc3ccccc3Cl)C(C(=O)NCC3CCCO3)c3ccco3)n2)cc1OC (configuration not stated),95*,11,-14,4,-11
C/C(CC(C)(C)C1CCCCC1)=N\NC(N)=S,40,62*,70,3,41
COC(=O)c1cc2c(c3c4cc(F)ccc4n(S(=O)(=O)c4ccccc4)c13)C(=O)N(Cc1ccc(N(C)C)cc1)C2,0,x,x,x,x
N=c1c2c(n(Cc3cccc(Cl)c3)c3c1CCC3)CCCC2,0,52,75*,12,48
O=C(N[C@H]1C[C@@H]2O[C@@H](CO)CC[C@@H]2O[C@@H]1CCc1ccc(-c2cccnc2)cc1)c1cccc(F)c1,10,x,x,x,x
CCN1CCN(/C=N/c2nc3c(s2)CCCC3)CC1,39,59,56,55*,46
CCOc1cc(C(=O)OC(C)C(=O)Nc2ccccc2OC)ccc1OCC(=O)N1CCOCC1 (configuration not stated),10,0,-31,-4,-2
CCCNC(=O)C[C@H]1CC[C@H]2[C@@H](COc3ccc(NC(=O)Nc4ccc(C#N)cc4)cc3C(=O)N2C)O1,-16,x,x,x,x
CCCCOCCCNC(=O)C[C@H]1C[C@@]2(C(=O)OC)C(=C[C@H](C(C)C)O[C@@H]2C2CC2)N(CCC2=CCCCC2)C1=O,22,x,x,x,x
CN=c1scc(-c2cccs2)n1/N=C/c1ccc(O)c(O)c1O,-33,-55,-139,17,-95
Cc1ccc(C(=O)Nc2cnc3ccccc3c2)cc1,72*,33,21,79*,31
C=C1C(=O)OC2C=C(CO)C3OC3C3OC3(C)CC(OC(=O)/C(=C/C)COC(C)=O)C12 (configuration not stated),-39,-67,-11,70*,-116
O=c1cc(-c2ccc(O)c(O)c2)oc2ccc3ccccc3c12,-22,-22,-92,52*,-27
N#Cc1cccc(NC(=O)OC2CCC23CCC(c2ccccc2)CC3)c1 (configuration not stated),5,x,x,x,x
C=CCOC(=O)N[C@H](c1cccc(OC)c1)[C@H](C)/C=C/CC(=O)OC,-10,x,x,x,x
COCCn1c(C)cc(C(=O)COC(=O)c2cccc(O)c2)c1C,52,60,-19,82*,54
CCOc1ccc(OCc2cccc(C(=O)N3CCCC3)c2)cc1,-43,-103,-283,54*,-164
